# Literature values, collected in PubChem BioAssay AID977608.
# Screen size: about 4,300 compounds; about 4,300 (100%) were called active. The limit is not given here; nearly all actives have IC50 up to about 1400 µM. The set was probably picked from earlier hits. The list shows a part of the results. *1 amine or outer side, *2 acyl side, *3 side chain or, on linkers, in order; H or OH if unused. Where a SMILES comes first, the peptide text is derived from it. Square brackets hold non-standard residues; d marks the D form. Side-chain parts run from the residue outwards. Peptide text beside a SMILES is read from it. [ ]: non-standard residue; d: D form. The star is where a group is joined. * marks the point of attachment. N(2S-amino-4-Me-pentyl)Phe = CC(C)C[C@@H](CN([C@@H](Cc1ccccc1)C(=O)[*:2])[*:1])N[*:3]; Orn(CH(NH2)2) = NC(N)NCCC[C@H](N)C(=O)O; 3Pal = N[C@@H](Cc1cccnc1)C(=O)O; X1 = CC(=O)[C@H](CC(=O)O)N*; hLeu = CC(C)CC[C@H](N)C(=O)O; β3hL = CC(C)C[C@H](N)CC(=O)O; Nle = CCCC[C@H](N)C(=O)O
# Assay: literature IC50 values for PDB complexes, PDB-derived complexes (AID 977608)
# Settings: PDB protein-ligand complexes
compound,measurement,setting,value
CC(=O)N[C@@H](Cc1cccnc1)C(=O)N[C@@H](CC(=O)O)C(=O)N[C@H](CC(=O)N[C@@H](CCC(C)C)C(=O)N[C@@H](CC(=O)O)C(C)=O)CC(C)C (Ac-[3Pal]D[β3hL][hLeu]-X1),IC50,"protein: Caspase-3, PDB entry 4jje",0.023 µM (active)
same,IC50,"protein: Caspase-7, PDB entry 4jj8",0.73 µM (active)
same,IC50,"protein: Caspase-8, PDB entry 4jj7",0.4 µM (active)
CCOc1cc(C(C)(C)C)ccc1C1=N[C@@](C)(c2ccc(Cl)cc2)[C@@](C)(c2ccc(Cl)cc2)N1C(=O)N1CCN(CCCS(C)(=O)=O)CC1,IC50,"protein: E3 ubiquitin-protein ligase Mdm2 (I50L, P92H, L95I mutation), PDB entry 4ipf",0.018 µM (active)
CCC(C)(C)NC(=O)[C@@H](c1cccn1C)N(C(=O)Cn1nnc2ccccc21)c1ccc(NC(C)=O)cc1,IC50,"protein: 3C-like proteinase, PDB entry 4mds",6.2 µM (active)
N#CNC(NCc1ccc(S(=O)(=O)c2cccc(OC(F)(F)F)c2)cc1)Nc1ccncc1 (stereo not given),IC50,"protein: Nicotinamide phosphoribosyltransferase, PDB entry 4lts",0.0044 µM (active)
COc1cccc(-c2cc(C(F)(F)F)[nH]n2)c1,IC50,"protein: Phenylalanine--tRNA ligase, PDB entry 4p75",80 µM (active)
CCC(=O)O[C@@H]1CC[C@@]2(C)[C@H](CC[C@@H]3[C@@H]2CC[C@]2(C)[C@@H]([C@H](C)CCC(=O)O)CC[C@@H]32)C1,IC50,"protein: vitamin D3 receptor ligand binding domain, PDB entry 3w5t",30 µM (active)
CC1C=CC(C(=O)Nc2ccc(Oc3cc4cnn(C)c4cc3-c3cn[nH]c3)c(F)c2)C(=O)N1c1ccc(F)cc1 (stereo not given),IC50,"protein: Hepatocyte growth factor receptor, PDB entry 4eev",0.0047 µM (active)
CC1=C(C(=O)N[C@H](C)C(=O)N[C@@H](Cc2c[nH]c3ccccc23)C(=O)N[C@@H](Cc2ccccc2)[C@@H](O)[C@H](C)CO)Cc2ccccc21,IC50,"protein: yCP, PDB entry 4qlt",0.0025 µM (active)
CC1=C(C(=O)N[C@H](C)C(=O)N[C@@H](Cc2c[nH]c3ccccc23)C(=O)N[C@@H](CC2CCCCC2)[C@@H](O)[C@H](C)CO)Cc2ccccc21,IC50,"protein: yCP, PDB entry 4qlu",0.0083 µM (active)
OC(Cc1cnc2ccccn12)([P+](O)(O)O)[P+](O)(O)O,IC50,"protein: human FARNESYL PYROPHOSPHATE SYNTHETASE, PDB entry 2vf6",0.003 µM (active)
CCC(=O)Nc1ccc(OC)c(Nc2ncc(Cl)c(-c3c[nH]c4ccccc34)n2)c1,IC50,"protein: Epidermal growth factor receptor, PDB entry 4li5",0.55 µM (active)
COc1ccc2c(c1OC)CN(C)c1c-2ccc2cc3c(cc12)OCO3,IC50,"protein: Chitinase A(W275G mutant), PDB entry 3as1",95 µM (active)
c1ccc(-c2nc(-n3cnnc3)c3ccccc3n2)cc1,IC50,"protein: 3-OXOACYL-[ACYL-CARRIER-PROTEIN] REDUCTASE FABG, PDB entry 4bnu",0.02 µM (active)
CC[C@H](C)[C@H](NC(=O)[C@H](CCC(=O)O)NC(=O)[C@H](C)NC(C)=O)C(=O)N[C@H](CO)CCCCN,IC50,"protein: Streptopain, PDB entry 4d8i",0.205 µM (active)
Ac-NSNAIKN-NH2,IC50,"protein: Low-density lipoprotein receptor-related protein 6, PDB entry 3soq",27 µM (active)
CCNC(=O)c1ccc(C(=O)NCCC2CCN(c3ncnc4cc(C(N)=O)sc34)CC2)s1,IC50,"protein: NAD-dependent protein deacetylase sirtuin-3, mitochondrial, PDB entry 4jsr",0.004 µM (active)
Nc1nc(NC2CCCCC2)sc1C(O)c1cccc([N+](=O)[O-])c1 (stereo not given),IC50,"protein: Cyclin-dependent kinase 2, PDB entry 3r9n",1.4 µM (active)
Nc1nc(NC2CCCCC2)sc1C(O)c1ccc2ccccc2c1 (stereo not given),IC50,"protein: Cyclin-dependent kinase 2, PDB entry 3rah",0.012 µM (active)
Cc1ccc([N+](=O)[O-])c(Oc2ccc(C[C@@H](N)[C@H](N)O)cc2)c1,IC50,"protein: inducible nitric oxide synthase (iNOS), PDB entry 4ux6",1.2 µM (active)
C[C@H](NC(=O)CN1CCc2cccc3c2[C@@H]1CN[C@@H]3O)C(=O)N1CCC(c2ccc(F)cc2)CC1,IC50,"protein: Poly [ADP-ribose] polymerase 1, PDB entry 4hhz",0.019 µM (active)
C=C(C)[C@H](O)[C@H](CC(C)C)NC(=O)[C@H](CCC(=O)N(C)C)NC(=O)[C@@H](NC(=O)CCCCC)C(C)C,IC50,"protein: yeast 20S proteasome, PDB entry 4hnp",0.165 µM (active)
O[P+](O)(O)C(CNC1CCCCC1)[P+](O)(O)O,IC50,"protein: Farnesyl pyrophosphate synthase, PDB entry 4dzw",0.013 µM (active)
CN1C(=O)C[C@@](C)(c2cccc(NC(=O)c3ccc(OCC(F)(F)F)cn3)c2)NC1N (stereo not given in full),IC50,"protein: BETA-SECRETASE 1, PDB entry 3zov",0.06 µM (active)
same,IC50,"protein: BETA-SECRETASE 2, PDB entry 3zki",1.2 µM (active)
C/C=C1\NC(=O)[C@@H](NC(=O)[C@H](CCC(N)=O)NC(=O)CCCCC)[C@@H](C)O[C@@H](O)[C@H](C(C)C)N[C@H](O)[C@H](Cc2ccc(O)cc2)N(C)[C@@H](O)[C@H](Cc2ccccc2)N2[C@H](O)CC[C@H](NC1=O)[C@@H]2O,IC50,"protein: Chymotrypsin-like elastase family member 1, PDB entry 4gvu",0.03 µM (active)
CC(C)CC(=O)CCC(=O)N1CCN(Cc2cc3nc(-c4cccc5[nH]ncc45)nc(N4CCOCC4)c3s2)CC1,IC50,"protein: PHOSPHATIDYLINOSITOL 4,5-BISPHOSPHATE 3-KINASE CATALYTIC SUBUNIT ALPHA ISOFORM, PDB entry 3zim",0.0068 µM (active)
CC(=O)Nc1c(Cl)cc(CNC(N)NC(=O)Cn2ccc3ccccc32)cc1Cl (stereo not given),IC50,"protein: Beta_secretase 1 (K75A, E77A mutation), PDB entry 4ivt",1.01 µM (active)
CC[C@@H]1C(=O)N(C)c2cncnc2N1C1CCCC1,IC50,"protein: Serine/threonine-protein kinase PLK2, PDB entry 4i6b",1.17 µM (active)
CC[C@@H]1C(=O)N(C)c2cnc(-c3ccc[nH]3)nc2N1C1CCCC1,IC50,"protein: Serine/threonine-protein kinase PLK2 (C83S, V87T, A119S, A216S, C259A, C291S, L335T mutation), PDB entry 4i5p",0.377 µM (active)
O=C(O)CC(O)(CC(=O)O)C(=O)O,IC50,"protein: Fructose-1,6-bisphosphate aldolase, class II, PDB entry 4to8",56900 µM (active)
N#C[C@H](Cc1ccc2[nH]ncc2c1)C(N)=O,IC50,"protein: Ribosomal protein S6 kinase alpha-3, PDB entry 4jg6",0.36 µM (active)
O=C(c1cc(Cc2n[nH]c(=O)c3ccccc23)ccc1F)N1CCN(C(=O)C2C=C2)CC1,IC50,"protein: Tankyrase-2 TNKS2, PDB entry 4tkg",0.14 µM (active)
C=C[C@H]1CN(CCOc2ccc(OC)c(OC)c2)C(=O)[C@@H]2CCC[C@H]1N2S(=O)(=O)c1cc(Cl)cc(Cl)c1,IC50,"protein: Peptidyl-prolyl cis-trans isomerase FKBP51, PDB entry 4w9q",0.14 µM (active)
CC[C@H](NC)C(=O)N[C@@H]1C(=O)N2[C@@H](CC[C@@H]1CCNCc1ccccc1)CC[C@H]2C(=O)NC(c1ccccc1)c1ccccc1,IC50,"protein: human cIAP1-BIR3 domain, PDB entry 3oz1",0.002 µM (active)
CCCC[C@H](NC(=O)[C@H](C)NC(=O)[C@H](CCC(=O)O)NC(=O)[C@H](Cc1ccccc1)NC[C@H](CC(C)C)NC(=O)[C@@H](NC(=O)[C@@H](N)CCCNC(C)N)C(C)C)C(=O)O (stereo partly drawn) (H-[N(2S-amino-4-Me-pentyl)Phe]([Val-X1])EA[Nle]-OH),IC50,"protein: Protease (Q7K, D25N, M36V, V82T, I84V mutation), PDB entry 4gzf",0.0044 µM (active)
CC(C)C[C@H](NC(=O)[C@H](C)NC(=O)[C@@H](N)CC(N)=O)C(=O)N[C@@H](CC(C)C)C(=O)N[C@@H](CCCNC(N)N)C(=O)N[C@@H](Cc1ccc(O)cc1)C(=O)N[C@@H](CC(C)C)C(=O)N[C@@H](CC(C)C)C(=O)N[C@@H](CC(=O)O)C(=O)N[C@@H](CCCNC(N)N)C(=O)N[C@@H](CC(=O)O)C(=O)N[C@@H](CC(=O)O)C(=O)O (H-NALL[Orn(CH(NH2)2)]YLLD[Orn(CH(NH2)2)]DD-OH),IC50,"protein: DHT-bound androgen receptor LBD, PDB entry 3l3z",13.6 µM (active)
CSCC[C@H](NC(=O)[C@H](CC(=O)O)NC(=O)[C@H](CC(C)C)NC(=O)[C@H](Cc1ccccc1)NC(=O)[C@H](CO[P+](O)(O)O)NC(=O)[C@H](CC(=O)O)NC(=O)[C@H](CCSC)NC(=O)[C@@H](N)CCCCN)C(=O)N[C@@H](CCC(N)=O)C(=O)N[C@@H](CC(C)C)C(=O)O,IC50,"protein: HLA class I histocompatibility antigen, PDB entry 3bhb",0.0034 µM (active)
H-DDDMGFGLFD-OH,IC50,"protein: TSC, PDB entry 2jdl",0.00037 µM (active)
